35 compounds from PubChem BioAssay can be followed below.

Epidermal growth factor receptor (Homo sapiens), sequence (P00533 whole entry, looked up): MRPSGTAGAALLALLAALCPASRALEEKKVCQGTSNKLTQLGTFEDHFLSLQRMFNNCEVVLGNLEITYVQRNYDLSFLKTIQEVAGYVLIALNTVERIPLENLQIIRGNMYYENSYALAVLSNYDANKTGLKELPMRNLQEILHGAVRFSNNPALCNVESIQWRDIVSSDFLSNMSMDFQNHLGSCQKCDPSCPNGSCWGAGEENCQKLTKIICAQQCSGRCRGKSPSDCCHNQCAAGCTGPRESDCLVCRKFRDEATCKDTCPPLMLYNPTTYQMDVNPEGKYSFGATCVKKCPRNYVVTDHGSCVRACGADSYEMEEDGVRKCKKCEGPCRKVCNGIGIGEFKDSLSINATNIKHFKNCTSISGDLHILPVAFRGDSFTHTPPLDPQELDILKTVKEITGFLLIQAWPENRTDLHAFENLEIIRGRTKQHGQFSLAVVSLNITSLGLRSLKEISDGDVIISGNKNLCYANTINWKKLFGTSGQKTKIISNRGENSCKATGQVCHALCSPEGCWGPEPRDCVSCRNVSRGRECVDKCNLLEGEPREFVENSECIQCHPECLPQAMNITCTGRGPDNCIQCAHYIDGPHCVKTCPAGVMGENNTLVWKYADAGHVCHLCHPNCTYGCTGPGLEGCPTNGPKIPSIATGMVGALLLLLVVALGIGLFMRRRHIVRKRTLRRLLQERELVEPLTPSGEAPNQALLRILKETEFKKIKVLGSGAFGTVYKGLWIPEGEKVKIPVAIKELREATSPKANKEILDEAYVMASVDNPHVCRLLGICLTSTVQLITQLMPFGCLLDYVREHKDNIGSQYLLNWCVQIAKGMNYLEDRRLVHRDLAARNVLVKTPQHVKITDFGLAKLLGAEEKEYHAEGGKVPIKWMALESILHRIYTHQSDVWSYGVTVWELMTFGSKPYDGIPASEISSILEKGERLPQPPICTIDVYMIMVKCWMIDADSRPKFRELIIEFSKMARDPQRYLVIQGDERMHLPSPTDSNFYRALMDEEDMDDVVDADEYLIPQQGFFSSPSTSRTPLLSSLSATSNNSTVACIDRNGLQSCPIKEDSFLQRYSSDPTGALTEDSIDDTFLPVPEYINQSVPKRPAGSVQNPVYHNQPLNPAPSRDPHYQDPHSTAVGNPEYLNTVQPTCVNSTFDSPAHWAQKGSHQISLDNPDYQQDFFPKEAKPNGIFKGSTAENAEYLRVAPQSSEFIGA

One experiment addresses Epidermal growth factor receptor (Homo sapiens) (UniProt P00533). Description: compounds binding epidermal growth factor receptor – biochemical, small-molecule microarray, 635 nm fluorescence, primary screen (AID 1104).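 Also: score merges 667 nm emission intensity with spot signal to noise over triplicate slides.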 The conditions noted are these: EGFR binding, higher = more signal.
`CO[C@H]1O[C@H](CO)[C@@H](OC(=O)Nc2cccc(F)c2)[C@H](OC(=O)Nc2ccccc2)[C@@H]1OC(=O)Nc1ccccc1` gave a composite z-score of 0.397. For the compound `COc1ccc(CCNC(=O)[C@@]2(Sc3ccc(C)cc3)CC(=O)N(C(C)C)[C@@H]2c2ccc(CO)cc2I)cc1`, the composite z-score was -0.719.

With `Cc1ccc(S[C@]2(C(=O)NCCCN(C)C)CC(=O)N(Cc3cc(C(F)(F)F)cc(C(F)(F)F)c3)[C@@H]2c2ccc(CO)cc2)cc1`, the composite z-score is -0.675. Take `CC(C)NC(=O)[C@@]1(c2ccc([N+](=O)[O-])cc2)CC(=O)N(C2CCCCC2)[C@@H]1c1ccc(CO)cc1I`: the composite z-score was -0.527.

For a further experiment, the target named is Follistatin-related protein 3 (Homo sapiens) (UniProt O95633). Put plainly: compounds binding follistatin-related protein 3 – biochemical, small-molecule microarray, 635 nm fluorescence, primary screen (AID 1105).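 Also: score merges emission near 667 nm and signal to noise per printed spot across three slides.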 The conditions noted are these: FSTL3 binding, higher = more signal.
Follistatin-related protein 3 (Homo sapiens), sequence (O95633 whole entry, looked up): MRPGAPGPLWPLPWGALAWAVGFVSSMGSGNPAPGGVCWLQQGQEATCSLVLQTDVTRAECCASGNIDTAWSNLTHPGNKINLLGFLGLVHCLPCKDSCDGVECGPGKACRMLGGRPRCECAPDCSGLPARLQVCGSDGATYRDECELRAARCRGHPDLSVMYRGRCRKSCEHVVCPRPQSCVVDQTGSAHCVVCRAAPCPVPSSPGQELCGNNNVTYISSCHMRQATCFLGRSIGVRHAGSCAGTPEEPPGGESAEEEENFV
Compound `COCCOC(=O)N1C(=O)[C@@]2(c3cc(C#CCCO)ccc31)[C@H](C(=O)N1CCCCCCC1)[C@H]1C(=O)O[C@H](c3ccccc3)[C@H](c3ccccc3)N1[C@@H]2c1ccc(OCCO)cc1` displayed a composite z-score of 1.55. On the same count and under the same terms, then `C=CC[C@@]12N=C(c3ccc(OCCCO)cc3)O[C@@H]1c1ccccc1N(C)C2=O`, with 0.964; and `O=C1C2C=CC(C(O)Cc3ccccc3)N(n3cnnc3)C2C(=O)N1Cc1ccccc1` (centres undefined), with -0.294; and `CCN(CC)c1ccc(N2CC=CC34O[C@@H]5C=CCCOC(=O)C5[C@H]3C(=O)N(CCCCCCO)[C@@H]4C2=O)cc1` (some centres undefined), with -0.879. Same read-out and setting: for `O=C1c2ccccc2[C@](Cc2ccccc2I)(C(=O)NCCN2CCOCC2)[C@H](c2ccc(CO)cc2)N1C1CCCCC1` the value was 1.24; for `[N-]=[N+]=Nc1ccccc1[C@@H]1OC(c2ccc(OCCCO)cc2)=N[C@]1(CCS(=O)(=O)c1ccccc1)C(N)=O`, 1.22. Turning to `CN(C)C(=O)[C@@]1(CCS(=O)(=O)c2ccccc2)COC(c2ccc(OCCCO)cc2)=N1`, the composite z-score is -0.448. The same measure, in the same setting: for `CC(C)C[C@@H]1NC(=O)[C@@H]2C[C@H](C(=O)O)[C@H](c3cccc(OCCO)c3)N2C1=O` the value was 0.152.

Take `CCOC(=O)C[C@H]1[C@H](OC(=O)c2ccc(-c3ccccc3)cc2)[C@@H](NC(=O)Cc2ccc(OC)cc2)c2cc(OCCCO)ccc2N1C(=O)c1ccccc1`: the composite z-score was -0.0876. On the same count and under the same terms, for `C=C(CCCC)/C(=C/C[C@H](OC(C)=O)c1ccccc1OCCO)c1cc(C(=O)OC)ccc1OC` the value was -0.154. With `C=CCC(OC(C)=O)[C@@H]1[C@@H](N(Cc2ccc(-c3ccccc3)cc2)C(=O)c2cccc3ccccc23)c2cc(OCCCO)ccc2N1C(=O)c1ccc(-c2ccccc2)cc1` (some centres undefined), the composite z-score was determined as 0.269. On the same count and under the same terms, then `Cc1ccc(S[C@]2(C(=O)NCCCN(C)C)CC(=O)N(Cc3cc(C(F)(F)F)cc(C(F)(F)F)c3)[C@@H]2c2ccc(CO)cc2I)cc1`, with -1.71; and `CCC[C@@H]1C[C@@]1(CCC)[C@@H](NC(=O)c1ccccc1)c1cccc(Cl)c1`, with 0.644; and `COc1ccccc1CN1C(=O)c2ccccc2[C@@]2(Cc3ccccc3N(CC(C)C)C2=O)[C@@H]1c1ccc(CO)cc1`, with -0.0344. The same measure, in the same setting: then `Cc1ccc(N2C(=O)c3ccccc3[C@@H](C(=O)NC3CC3)[C@@H]2c2ccc(CO)cc2)nc1`, with -1.38.

With `C=C[C@H](CO[Si](CC)(CC)CC)N(Cc1ccc(OC(C)=O)c(OC)c1)S(=O)(=O)c1ccc(Br)cc1`, the composite z-score amounted to 0.465. Still for that read-out and setting: for `O=C1NC(=O)C2C1C=CC(C(O)c1cc(C(F)(F)F)cc(C(F)(F)F)c1)N2Nc1ccccn1` (centres undefined) the value was 0.431. Take `C[N+](C)(C)CCCC[C@@H]1NC(=O)[C@H]2C[C@@H](C(=O)NCCCCCCNC(=O)CS)[C@@H](c3cccc(OCCO)c3)N2C1=O`: the composite z-score was -0.994. In the case of `CC(C)NC(=O)[C@@H]1c2ccccc2C(=O)N(C2Cc3ccccc3C2)[C@H]1c1ccc(CO)cc1`, the composite z-score was found to be 0.0389. `C=C(CC1([C@@H](NP(=O)(c2ccccc2)c2ccccc2)[C@H]2C[C@@H]2CCCC)CC1)c1ccccc1` came in with a composite z-score of 0.438. Same read-out and setting: for `CCOC(=O)C[C@H]1[C@H](OC(=O)c2ccc(C(=O)c3ccccc3)cc2)[C@@H](NC(=O)c2ccc3ccccc3n2)c2cc(OCCCO)ccc2N1C(=O)c1ccccc1` the value was 0.806.

In turn, `O=C1C[C@@](C(=O)NCCN2CCOCC2)(c2ccc([N+](=O)[O-])cc2)[C@@H](c2ccc(CO)cc2)N1CC12CC3CC(CC(C3)C1)C2` returned a composite z-score of 1.3. Still for that read-out and setting: then `CC(C)=CCN[C@H](CO)c1ccccc1`, with 0.576; and `COC(=O)[C@@]1(Cc2ccc(OC)cc2)[C@H]2c3cc(C(=O)N(C)C)n(C)c3C[C@H]2CN1C(=O)c1ccccc1`, with 1.33. On the same count and under the same terms, for `CN1C(=O)C2C=CC(C(O)c3ccc([N+](=O)[O-])cc3)N(N3CCCCC3)C2C1=O` (centres undefined) the value was 0.832; for `CC(=O)n1cc(C(O)C2C=CC3C(=O)N(c4ccccc4)C(=O)C3N2Nc2ccc([N+](=O)[O-])cc2)c2ccccc21` (centres undefined), 0.38; for `O=C(c1ccccc1)N1Cc2ccccc2C[C@@]2(COC(c3ccc(OCCCO)cc3)=N2)C1=O`, 0.796. Take `O=C(c1ccccc1)N1C(=O)[C@]2(COC(c3ccc(OCCCO)cc3)=N2)Cc2ccccc21`: the composite z-score stood at 1.23. `CCCC[C@@H]1C[C@H]1[C@@H](NC(=O)c1ccccc1)c1ccc(C(=O)OC)cc1` returned a composite z-score of -0.668. The same measure, in the same setting: for `COc1cc2c(cc1O)C(C1CC1)N(Cc1sc3ccccc3c1Cl)CC2` (centres undefined) the value was -0.05. On the same count and under the same terms, then `O=C1N(Cc2ccccc2)c2ccccc2[C@@H]2OC(c3ccc(OCCCO)cc3)=N[C@]12CCS(=O)(=O)c1ccccc1`, with 0.0891; and `CO[C@H]1O[C@H](CO)[C@@H](OC(=O)Nc2cccc(F)c2)[C@H](OC(=O)Nc2ccccc2)[C@@H]1OC(=O)Nc1ccccc1`, with 1.2. Still for that read-out and setting: for `COc1ccc(CCNC(=O)[C@@]2(Sc3ccc(C)cc3)CC(=O)N(C(C)C)[C@@H]2c2ccc(CO)cc2I)cc1` the value was -0.645; for `Cc1ccc(S[C@]2(C(=O)NCCCN(C)C)CC(=O)N(Cc3cc(C(F)(F)F)cc(C(F)(F)F)c3)[C@@H]2c2ccc(CO)cc2)cc1`, 0.259. In turn, `CC(C)NC(=O)[C@@]1(c2ccc([N+](=O)[O-])cc2)CC(=O)N(C2CCCCC2)[C@@H]1c1ccc(CO)cc1I` registered a composite z-score of -0.573.
